Results as given in ChEMBL document CHEMBL1961873, “Compounds: GSK PKIS; Assays: Nanosyn kinase panel” (2012).

Assays:
[1] = biological target: Calcium/calmodulin-dependent protein kinase type II subunit alpha (Homo sapiens) (UniProt Q9UQM7); conditions: at 1 µM;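 note: reported value is a mean percent inhibition of CAMK2A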
[2] = biological target: Calcium/calmodulin-dependent protein kinase type II subunit delta (Homo sapiens) (UniProt Q13557); conditions: at 0.1 µM
[3] = biological target: Calcium/calmodulin-dependent protein kinase type II subunit delta (Homo sapiens) (UniProt Q13557); conditions: at 1 µM
[4] = biological target: T1, Calcium/calmodulin-dependent protein kinase type IV (Homo sapiens) (UniProt Q16566); conditions: at 0.1 µM
T1 sequence (whole entry): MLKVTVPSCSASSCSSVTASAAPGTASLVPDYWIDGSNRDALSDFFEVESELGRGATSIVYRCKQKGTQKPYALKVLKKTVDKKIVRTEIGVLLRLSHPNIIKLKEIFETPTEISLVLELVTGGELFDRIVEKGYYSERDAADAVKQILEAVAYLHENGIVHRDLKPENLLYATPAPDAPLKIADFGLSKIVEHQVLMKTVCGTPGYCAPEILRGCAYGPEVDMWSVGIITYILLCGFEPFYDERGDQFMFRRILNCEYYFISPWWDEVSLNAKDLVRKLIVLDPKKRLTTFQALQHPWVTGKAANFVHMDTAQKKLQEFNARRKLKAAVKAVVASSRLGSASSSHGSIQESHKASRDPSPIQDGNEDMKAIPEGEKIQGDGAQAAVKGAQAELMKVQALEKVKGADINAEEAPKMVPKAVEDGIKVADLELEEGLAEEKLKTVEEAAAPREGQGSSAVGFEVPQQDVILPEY

[5] = biological target: T1, Calcium/calmodulin-dependent protein kinase type IV (Homo sapiens); conditions: at 1 µM
[6] = biological target: T2, Serine/threonine-protein kinase Chk1 (Homo sapiens) (UniProt O14757); conditions: at 0.1 µM
T2 sequence (whole entry): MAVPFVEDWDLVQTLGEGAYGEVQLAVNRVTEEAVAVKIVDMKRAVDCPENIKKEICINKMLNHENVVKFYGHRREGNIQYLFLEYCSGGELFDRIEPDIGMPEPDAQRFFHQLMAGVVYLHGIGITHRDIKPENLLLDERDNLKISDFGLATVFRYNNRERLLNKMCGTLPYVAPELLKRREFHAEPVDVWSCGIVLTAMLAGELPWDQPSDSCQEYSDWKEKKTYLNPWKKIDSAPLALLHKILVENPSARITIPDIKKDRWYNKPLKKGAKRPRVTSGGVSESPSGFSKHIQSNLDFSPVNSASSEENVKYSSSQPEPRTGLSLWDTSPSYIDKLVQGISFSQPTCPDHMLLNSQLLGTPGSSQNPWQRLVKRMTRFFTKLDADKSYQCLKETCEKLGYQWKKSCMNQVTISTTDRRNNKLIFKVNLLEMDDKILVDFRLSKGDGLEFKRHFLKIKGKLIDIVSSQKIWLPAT

[7] = biological target: T2, Serine/threonine-protein kinase Chk1 (Homo sapiens); conditions: at 1 µM
[8] = biological target: Serine/threonine-protein kinase Chk2 (Homo sapiens) (UniProt O96017); conditions: at 0.1 µM
[9] = biological target: Serine/threonine-protein kinase Chk2 (Homo sapiens) (UniProt O96017); conditions: at 1 µM
[10] = biological target: Death-associated protein kinase 1 (Homo sapiens) (UniProt P53355); conditions: at 0.1 µM
[11] = biological target: Death-associated protein kinase 1 (Homo sapiens) (UniProt P53355); conditions: at 1 µM
[12] = biological target: T3, Serine/threonine-protein kinase DCLK2 (Homo sapiens) (UniProt Q8N568); conditions: at 0.1 µM
T3 sequence (whole entry): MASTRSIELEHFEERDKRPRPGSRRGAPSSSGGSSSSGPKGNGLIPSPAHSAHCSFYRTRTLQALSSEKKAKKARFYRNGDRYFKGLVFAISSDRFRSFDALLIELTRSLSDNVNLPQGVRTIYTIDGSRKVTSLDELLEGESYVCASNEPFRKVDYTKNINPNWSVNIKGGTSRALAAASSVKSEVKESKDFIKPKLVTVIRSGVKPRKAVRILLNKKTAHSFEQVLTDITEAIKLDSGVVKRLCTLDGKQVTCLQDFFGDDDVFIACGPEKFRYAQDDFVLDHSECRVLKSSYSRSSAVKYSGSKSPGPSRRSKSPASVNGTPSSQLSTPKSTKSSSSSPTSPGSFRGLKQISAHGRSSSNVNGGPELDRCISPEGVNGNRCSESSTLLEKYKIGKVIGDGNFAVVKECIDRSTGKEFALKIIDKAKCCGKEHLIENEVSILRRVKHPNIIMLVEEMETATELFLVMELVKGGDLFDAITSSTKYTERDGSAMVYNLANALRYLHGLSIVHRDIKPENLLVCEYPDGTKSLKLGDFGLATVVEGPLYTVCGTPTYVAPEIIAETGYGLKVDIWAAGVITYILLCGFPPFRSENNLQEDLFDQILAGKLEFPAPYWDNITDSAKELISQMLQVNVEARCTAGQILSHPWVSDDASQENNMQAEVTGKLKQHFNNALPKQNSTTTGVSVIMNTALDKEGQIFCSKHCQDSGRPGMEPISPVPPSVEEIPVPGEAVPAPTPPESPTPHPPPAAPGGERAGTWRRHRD

[13] = biological target: T3, Serine/threonine-protein kinase DCLK2 (Homo sapiens); conditions: at 1 µM
[14] = biological target: MAP kinase-activated protein kinase 2 (Homo sapiens) (UniProt P49137); conditions: at 0.1 µM
[15] = biological target: MAP kinase-activated protein kinase 2 (Homo sapiens) (UniProt P49137); conditions: at 1 µM
[16] = biological target: MAP kinase-activated protein kinase 3 (Homo sapiens) (UniProt Q16644); conditions: at 0.1 µM
[17] = biological target: MAP kinase-activated protein kinase 3 (Homo sapiens) (UniProt Q16644); conditions: at 1 µM
[18] = biological target: Serine/threonine-protein kinase MARK1 (Homo sapiens) (UniProt Q9P0L2); conditions: at 0.1 µM
[19] = biological target: Serine/threonine-protein kinase MARK1 (Homo sapiens) (UniProt Q9P0L2); conditions: at 1 µM
[20] = biological target: MAP/microtubule affinity-regulating kinase 3 (Homo sapiens) (UniProt P27448); conditions: at 0.1 µM;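 note: mean percent inhibition of MARK3 kinase activity, measured within the GSK PKIS screening panel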
Sequence of MAP/microtubule affinity-regulating kinase 3 (Homo sapiens) (P27448 whole entry, looked up): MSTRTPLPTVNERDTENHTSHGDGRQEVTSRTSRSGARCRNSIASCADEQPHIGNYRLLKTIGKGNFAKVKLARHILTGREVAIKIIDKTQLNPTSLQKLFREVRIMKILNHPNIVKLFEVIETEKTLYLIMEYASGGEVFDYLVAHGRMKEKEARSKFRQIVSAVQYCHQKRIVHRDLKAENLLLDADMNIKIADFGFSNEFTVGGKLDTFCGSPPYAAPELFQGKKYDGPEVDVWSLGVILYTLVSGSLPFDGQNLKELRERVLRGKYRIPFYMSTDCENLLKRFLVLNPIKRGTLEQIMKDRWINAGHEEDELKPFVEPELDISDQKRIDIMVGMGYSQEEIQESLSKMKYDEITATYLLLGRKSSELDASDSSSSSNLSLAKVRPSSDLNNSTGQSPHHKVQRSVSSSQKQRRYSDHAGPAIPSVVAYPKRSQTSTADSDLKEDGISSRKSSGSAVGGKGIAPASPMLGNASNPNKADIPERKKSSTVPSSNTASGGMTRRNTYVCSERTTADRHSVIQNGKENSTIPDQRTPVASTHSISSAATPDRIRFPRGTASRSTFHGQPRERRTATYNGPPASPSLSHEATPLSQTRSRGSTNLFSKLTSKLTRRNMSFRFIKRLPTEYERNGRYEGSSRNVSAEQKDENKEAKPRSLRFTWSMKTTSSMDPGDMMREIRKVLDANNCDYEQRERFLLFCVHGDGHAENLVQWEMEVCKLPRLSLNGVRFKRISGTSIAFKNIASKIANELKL

Sequence of Calcium/calmodulin-dependent protein kinase type II subunit alpha (Homo sapiens) (Q9UQM7 whole entry): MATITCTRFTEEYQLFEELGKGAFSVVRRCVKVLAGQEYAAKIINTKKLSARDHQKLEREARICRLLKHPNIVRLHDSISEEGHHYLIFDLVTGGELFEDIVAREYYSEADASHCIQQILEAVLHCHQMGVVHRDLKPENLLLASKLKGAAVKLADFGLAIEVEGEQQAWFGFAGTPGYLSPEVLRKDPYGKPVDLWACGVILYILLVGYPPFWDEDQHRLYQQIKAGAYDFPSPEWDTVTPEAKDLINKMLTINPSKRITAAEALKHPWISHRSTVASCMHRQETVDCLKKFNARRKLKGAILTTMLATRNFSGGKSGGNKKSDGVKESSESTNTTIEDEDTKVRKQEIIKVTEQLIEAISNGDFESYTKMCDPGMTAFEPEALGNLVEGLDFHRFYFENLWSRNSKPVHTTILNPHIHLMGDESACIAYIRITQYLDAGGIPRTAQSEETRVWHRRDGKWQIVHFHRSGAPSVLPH
Sequence of MAP kinase-activated protein kinase 2 (Homo sapiens) (P49137 whole entry, looked up): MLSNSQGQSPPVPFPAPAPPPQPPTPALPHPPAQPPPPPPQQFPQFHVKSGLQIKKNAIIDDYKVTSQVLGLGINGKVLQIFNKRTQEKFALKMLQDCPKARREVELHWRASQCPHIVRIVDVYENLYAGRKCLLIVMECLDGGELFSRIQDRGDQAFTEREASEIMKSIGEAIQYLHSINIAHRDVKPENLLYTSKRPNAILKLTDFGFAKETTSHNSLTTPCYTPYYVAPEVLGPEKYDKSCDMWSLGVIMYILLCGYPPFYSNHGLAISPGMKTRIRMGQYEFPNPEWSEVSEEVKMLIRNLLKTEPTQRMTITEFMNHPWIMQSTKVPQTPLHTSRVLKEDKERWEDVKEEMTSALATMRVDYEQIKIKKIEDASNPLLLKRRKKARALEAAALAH
Sequence of Serine/threonine-protein kinase Chk2 (Homo sapiens) (O96017 whole entry): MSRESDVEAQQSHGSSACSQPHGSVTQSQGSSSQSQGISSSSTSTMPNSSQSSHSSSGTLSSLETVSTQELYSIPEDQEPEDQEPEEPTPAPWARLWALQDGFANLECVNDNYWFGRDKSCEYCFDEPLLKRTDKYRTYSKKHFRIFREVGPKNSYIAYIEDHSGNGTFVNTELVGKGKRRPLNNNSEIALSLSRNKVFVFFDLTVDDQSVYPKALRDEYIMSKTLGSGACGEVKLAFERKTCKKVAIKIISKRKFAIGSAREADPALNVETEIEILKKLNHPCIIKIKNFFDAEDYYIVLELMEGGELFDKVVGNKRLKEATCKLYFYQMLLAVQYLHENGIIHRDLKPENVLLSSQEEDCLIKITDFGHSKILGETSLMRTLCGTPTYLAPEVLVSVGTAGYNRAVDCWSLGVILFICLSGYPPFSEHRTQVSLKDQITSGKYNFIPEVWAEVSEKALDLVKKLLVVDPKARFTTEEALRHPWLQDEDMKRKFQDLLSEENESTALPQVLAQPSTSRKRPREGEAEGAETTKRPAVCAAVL
Sequence of Serine/threonine-protein kinase MARK1 (Homo sapiens) (Q9P0L2 whole entry, looked up): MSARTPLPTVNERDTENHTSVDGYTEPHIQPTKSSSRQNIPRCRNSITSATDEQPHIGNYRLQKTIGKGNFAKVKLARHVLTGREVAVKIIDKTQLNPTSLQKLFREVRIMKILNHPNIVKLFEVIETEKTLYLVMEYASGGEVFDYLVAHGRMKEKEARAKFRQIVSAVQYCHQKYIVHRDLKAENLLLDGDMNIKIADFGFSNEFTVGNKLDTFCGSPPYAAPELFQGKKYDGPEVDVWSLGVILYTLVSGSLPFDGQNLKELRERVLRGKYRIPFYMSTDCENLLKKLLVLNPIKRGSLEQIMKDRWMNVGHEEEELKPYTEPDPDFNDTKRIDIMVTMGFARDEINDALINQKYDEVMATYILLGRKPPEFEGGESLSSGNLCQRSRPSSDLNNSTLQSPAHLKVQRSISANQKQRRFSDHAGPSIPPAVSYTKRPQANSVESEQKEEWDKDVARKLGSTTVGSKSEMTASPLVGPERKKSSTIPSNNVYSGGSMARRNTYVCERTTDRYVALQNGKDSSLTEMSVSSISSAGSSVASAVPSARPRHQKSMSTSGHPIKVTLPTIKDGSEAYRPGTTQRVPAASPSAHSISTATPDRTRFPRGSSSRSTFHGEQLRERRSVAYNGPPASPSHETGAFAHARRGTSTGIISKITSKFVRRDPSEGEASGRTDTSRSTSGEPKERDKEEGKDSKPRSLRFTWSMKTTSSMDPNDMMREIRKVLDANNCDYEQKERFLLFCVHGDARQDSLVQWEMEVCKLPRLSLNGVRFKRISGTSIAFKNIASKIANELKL
Sequence of Death-associated protein kinase 1 (Homo sapiens) (P53355 whole entry, looked up): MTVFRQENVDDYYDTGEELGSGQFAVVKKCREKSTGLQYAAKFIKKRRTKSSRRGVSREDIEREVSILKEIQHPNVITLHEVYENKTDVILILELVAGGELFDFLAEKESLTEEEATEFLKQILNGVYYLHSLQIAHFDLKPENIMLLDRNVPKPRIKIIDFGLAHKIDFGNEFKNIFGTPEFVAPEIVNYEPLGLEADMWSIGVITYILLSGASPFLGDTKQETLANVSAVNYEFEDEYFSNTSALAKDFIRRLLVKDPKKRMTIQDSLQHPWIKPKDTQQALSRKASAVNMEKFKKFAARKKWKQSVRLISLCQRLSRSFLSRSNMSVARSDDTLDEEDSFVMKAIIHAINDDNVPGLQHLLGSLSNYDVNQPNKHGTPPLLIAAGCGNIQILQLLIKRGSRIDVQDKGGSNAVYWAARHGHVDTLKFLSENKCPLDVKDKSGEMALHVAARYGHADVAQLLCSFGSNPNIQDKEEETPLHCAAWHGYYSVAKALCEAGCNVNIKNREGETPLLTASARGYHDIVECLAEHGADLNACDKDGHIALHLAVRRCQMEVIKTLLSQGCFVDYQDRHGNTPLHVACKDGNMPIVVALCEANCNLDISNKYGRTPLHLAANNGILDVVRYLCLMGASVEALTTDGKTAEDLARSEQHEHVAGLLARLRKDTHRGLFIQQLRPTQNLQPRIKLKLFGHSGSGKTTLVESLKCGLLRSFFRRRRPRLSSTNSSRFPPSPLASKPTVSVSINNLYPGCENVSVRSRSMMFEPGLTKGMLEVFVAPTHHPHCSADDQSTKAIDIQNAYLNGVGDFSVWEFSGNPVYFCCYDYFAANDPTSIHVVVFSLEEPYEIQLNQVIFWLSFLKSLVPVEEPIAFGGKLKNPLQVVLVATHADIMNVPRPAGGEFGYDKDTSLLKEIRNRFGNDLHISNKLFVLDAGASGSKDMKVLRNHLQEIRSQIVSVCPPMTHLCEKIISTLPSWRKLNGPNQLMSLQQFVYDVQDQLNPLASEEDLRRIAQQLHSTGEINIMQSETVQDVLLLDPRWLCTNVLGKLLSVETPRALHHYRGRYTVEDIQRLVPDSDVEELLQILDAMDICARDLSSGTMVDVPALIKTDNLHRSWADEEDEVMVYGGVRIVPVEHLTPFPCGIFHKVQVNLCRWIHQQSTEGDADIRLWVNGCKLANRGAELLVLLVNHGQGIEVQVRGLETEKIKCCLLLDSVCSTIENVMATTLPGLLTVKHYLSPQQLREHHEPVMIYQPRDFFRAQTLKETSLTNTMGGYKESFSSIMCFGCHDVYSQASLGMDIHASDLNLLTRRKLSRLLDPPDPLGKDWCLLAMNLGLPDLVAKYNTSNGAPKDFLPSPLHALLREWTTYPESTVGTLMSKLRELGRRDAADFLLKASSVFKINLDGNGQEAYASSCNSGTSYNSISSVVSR
Sequence of Calcium/calmodulin-dependent protein kinase type II subunit delta (Homo sapiens) (Q13557 whole entry): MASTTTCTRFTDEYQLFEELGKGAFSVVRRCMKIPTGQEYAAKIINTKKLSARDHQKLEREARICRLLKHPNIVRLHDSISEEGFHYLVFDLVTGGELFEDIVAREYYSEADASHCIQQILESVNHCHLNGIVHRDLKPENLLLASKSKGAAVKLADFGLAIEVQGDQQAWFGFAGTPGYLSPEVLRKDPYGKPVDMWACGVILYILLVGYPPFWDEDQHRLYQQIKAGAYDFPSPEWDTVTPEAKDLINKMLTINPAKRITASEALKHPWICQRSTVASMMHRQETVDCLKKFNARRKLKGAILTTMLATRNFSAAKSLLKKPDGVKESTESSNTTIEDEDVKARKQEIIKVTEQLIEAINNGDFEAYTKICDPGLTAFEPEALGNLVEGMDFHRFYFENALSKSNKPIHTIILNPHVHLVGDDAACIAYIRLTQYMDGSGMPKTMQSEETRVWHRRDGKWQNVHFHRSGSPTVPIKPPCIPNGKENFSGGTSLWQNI

Structure (SMILES)	inhibition [1]	inhibition [2]	inhibition [3]	inhibition [4]	inhibition [5]	inhibition [6]	inhibition [7]	inhibition [8]	inhibition [9]	inhibition [10]	inhibition [11]	inhibition [12]	inhibition [13]	inhibition [14]	inhibition [15]	inhibition [16]	inhibition [17]	inhibition [18]	inhibition [19]	inhibition [20]
O=C1Nc2ccc(-c3cccnc3)cc2C1=Cc1cc(Br)c(O)c(Br)c1	5.84%	3.26%	7.6%	0.54%	-0.48%	3.16%	0.96%	3.4%	8.93%	1.41%	-6.21%	1.65%	0.92%	1.36%	1.49%	2.4%	2.92%	4.31%	9.1%	4.31%
COc1cc2ncn(-c3cc(OCc4ccccc4S(C)(=O)=O)c(C#N)s3)c2cc1OC	29.9%	18.3%	62.8%	1.21%	1.69%	5.49%	23.3%	10%	43%	3.5%	6.48%	1.77%	0.47%	1.6%	1.54%	3.38%	4.59%	36.9%	80%	49.6%
C[C@@H](Oc1cc(-n2cnc3ccc(OCC4CCN(C)CC4)cc32)sc1C(N)=O)c1ccccc1C(F)(F)F	14.2%	6.59%	49.9%	-0.36%	1.74%	-1.68%	0.33%	-2%	-1.44%	-1.34%	3.7%	-1.44%	0.02%	-1.73%	-1.24%	-0.96%	-1.6%	8.37%	50.7%	6.29%
Cc1ccc(Nc2ccnc(Nc3cccc(C(N)=O)c3)n2)cc1O	3.19%	2.94%	5.54%	-0.64%	-0.14%	1%	2.08%	2.56%	12.8%	1.62%	0.43%	-4.04%	0.3%	1.02%	0.74%	3.05%	7.65%	2.3%	6.45%	4.15%
C[C@@H](Oc1cc(-n2cnc3ccc(OC[C@@H](O)CO)cc32)sc1C(N)=O)c1ccccc1Cl	2.24%	-0.89%	7.31%	1.25%	1.44%	0.04%	-1.83%	-1.68%	-1.71%	-1.62%	-5.26%	0.92%	-6.84%	-0.75%	-0.94%	-0.21%	-0.73%	0.87%	5.71%	0.4%
COc1cc2ncnc(Nc3ccc4c(cnn4Cc4ccccc4)c3)c2cc1OC	0.24%	1.57%	4.24%	-0.17%	0.05%	8.66%	14.1%	10.7%	35.9%	9.32%	8.23%	-1.15%	0.67%	2.78%	4.35%	6.95%	9.14%	1.12%	3.17%	0.1%
Nc1ccc(C#Cc2cncnc2Nc2ccc(OCc3cccc(F)c3)c(Cl)c2)cc1	-1.06%	0.73%	0.72%	1.79%	-0.16%	0.65%	0.62%	1.8%	0.63%	4.63%	1.54%	-0.36%	-0.03%	2.17%	0.48%	4.18%	4.4%	2.19%	3.58%	2.93%
COC(=O)c1cncc(/C=C/c2c(C)cc(O)cc2C)c1	3.06%	1.37%	3%	-2.74%	-4.13%	3.13%	3.49%	2.38%	4.27%	4.88%	5.55%	1.84%	1.18%	1.83%	2.28%	2.97%	3.34%	2.55%	2.79%	2.68%
CCOc1nccc2c1nc(-c1nonc1N)n2CC	2.47%	1.48%	3.36%	-4.15%	-3.33%	4.09%	5.94%	2.06%	3.78%	3.66%	3.18%	0.43%	1.18%	2.38%	2.83%	3.14%	2.96%	2.58%	9.64%	1.53%
Cc1nc(-c2ccccc2)n2nc(NCCCN3CCOCC3)ncc12	3.41%	2.22%	3.36%	0.88%	2.05%	1.78%	3.88%	2.24%	4.72%	3.5%	1.62%	-0.46%	1.45%	1.25%	2.01%	1.51%	1.12%	0.92%	3%	0.93%
Nc1nccc(-c2c(-c3ccc(F)cc3)ncn2CCCN2CCOCC2)n1	2.46%	1.96%	2.44%	0.27%	-0.08%	3.25%	5.25%	1.76%	4.69%	5.49%	5.9%	2.38%	-0.25%	2.78%	2.33%	9.94%	23.5%	3.81%	6.99%	2.18%
NS(=O)(=O)c1cccc(-c2cc3ccncc3cc2OCc2ccccc2)c1	4.81%	4.83%	5.07%	0.13%	-0.46%	5.29%	6.26%	3.17%	5.38%	6.37%	7.29%	0.9%	0.91%	2.83%	3.32%	4.06%	3.27%	5.91%	9.52%	5.98%
CN(c1ccc(NC(=O)Nc2ccc(OC(F)(F)F)cc2)cc1)c1ccnc(Nc2cccc(S(N)(=O)=O)c2)n1	-1.5%	1.07%	0.14%	-0.96%	0.59%	1.72%	-0.01%	5.43%	25.9%	3.79%	2.02%	-2.05%	0.7%	0.67%	-0.37%	2.5%	7.62%	0.28%	2.36%	1.62%
